Measurements taken from the supplement of paper PMC6555819.

Experiments:
Assay in all cases: PBM binding z-score (relative to random genomic background probes); higher = stronger binding; sequences stand for … in GC…GCGATTGACAGCGTAGAATGAAGG
[1] = system: FXR:RXRa (NR concentration 270 nM, RXRa partner concentration 90 nM)
In short: (§1)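 Random background probes are the reference for binding z-scores. These scores derive from regression-normalized fluorescence on custom Agilent 4×180K protein-binding microarrays incubated 1 h with ligand-free nuclear receptor dimers. Binding was detected with antibodies against each partner (one per run).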

[2] = system: LXRa:RXRa (NR concentration 270 nM, RXRa partner concentration 90 nM)
In short: as §1

[3] = system: LXRa homodimer (NR concentration 270 nM)
In short: as §1

[4] = system: LXRb:RXRa (NR concentration 270 nM, RXRa partner concentration 90 nM)
In short: as §1

[5] = system: LXRb homodimer (NR concentration 270 nM)
In short: as §1

[6] = system: PPARa:RXRa (NR concentration 270 nM, RXRa partner concentration 90 nM)
In short: as §1

[7] = system: PPARg:RXRa (NR concentration 180 nM, RXRa partner concentration 90 nM)
In short: as §1

[8] = system: PPARg:RXRa 270nM:90nM, anti-RXR (NR concentration 270 nM, RXRa partner concentration 90 nM)
In short: as §1

[9] = system: PPARg:RXRa 30nM:10nM, anti-RXR (NR concentration 30 nM, RXRa partner concentration 10 nM)
In short: as §1

[10] = system: PPARg:RXRa 90nM:30nM, anti-RXR (NR concentration 90 nM, RXRa partner concentration 30 nM)
In short: as §1

[11] = system: PPARg:RXRa DBDmut IVT, anti-RXR (DBD mutation: RXRa K156A/R161A, NR concentration 270 nM, RXRa partner concentration 90 nM)
In short: as §1

[12] = system: PPARg:RXRa IVT, anti-PPARg (NR concentration 270 nM, RXRa partner concentration 90 nM)
In short: as §1

[13] = system: PPARg DBDmut:RXRa IVT, anti-PPARg (DBD mutation: PPARg1 K132A/R137A, NR concentration 270 nM, RXRa partner concentration 90 nM)
In short: as §1

[14] = system: PPARg DBDmut IVT, anti-PPARg (DBD mutation: PPARg1 K132A/R137A, NR concentration 270 nM)
In short: as §1

[15] = system: PPARg homodimer (NR concentration 180 nM)
In short: as §1

[16] = system: PXR:RXRa (NR concentration 270 nM, RXRa partner concentration 90 nM)
In short: as §1

[17] = system: PXR homodimer (NR concentration 270 nM)
In short: as §1

[18] = system: RARa:RXR (NR concentration 270 nM, RXRa partner concentration 90 nM)
In short: as §1

[19] = system: RARa homodimer (NR concentration 270 nM)
In short: as §1

[20] = system: RARb:RXRa (NR concentration 270 nM, RXRa partner concentration 90 nM)
In short: as §1

| Sequence | PBM binding z-score [1] | PBM binding z-score [2] | PBM binding z-score [3] | PBM binding z-score [4] | PBM binding z-score [5] | PBM binding z-score [6] | PBM binding z-score [7] | PBM binding z-score [8] | PBM binding z-score [9] | PBM binding z-score [10] | PBM binding z-score [11] | PBM binding z-score [12] | PBM binding z-score [13] | PBM binding z-score [14] | PBM binding z-score [15] | PBM binding z-score [16] | PBM binding z-score [17] | PBM binding z-score [18] | PBM binding z-score [19] | PBM binding z-score [20] |
| --- | --- | --- | --- | --- | --- | --- | --- | --- | --- | --- | --- | --- | --- | --- | --- | --- | --- | --- | --- | --- |
| GCTAGCAGGCCATTTGGGTCACCCAATGACGGGC | 0.339 | -0.142 | -0.557 | 0.0231 | -1.02 | 1.67 | 0.947 | 0.784 | -0.28 | 0.167 | 1.07 | 2.71 | -0.843 | -0.885 | -0.136 | 0.692 | 0.0143 | 1.02 | -0.844 | 1.62 |
| CGAACTTGGTCATTGACAGGACAGTGAATAGTAA | 0.086 | -0.0975 | -0.179 | 0.228 | -0.101 | 0.267 | 0.262 | 0.00224 | -0.244 | -0.0611 | 0.617 | 0.897 | 0.111 | 0.232 | 0.209 | 0.0575 | 0.147 | 0.48 | 0.507 | 0.912 |
| CCTTACGGATCACTCCAGGTTATAGCATCGGAGT | 0.957 | 3.48 | 1.36 | 0.889 | 0.62 | 0.155 | 0.486 | -0.0175 | -0.194 | -0.283 | 0.299 | 0.0369 | 0.0149 | 0.787 | 1 | 0.823 | 0.761 | 0.748 | 1.26 | 0.105 |
| ATCTCTTGGTAACAAGTTCAGTGAAAGAGAGGAC | 0.45 | 0.448 | 0.452 | 0.565 | 0.787 | 0.547 | -0.00548 | 0.156 | 0.0559 | 0.28 | -0.454 | 0.272 | 0.927 | 1.13 | 0.303 | 1.67 | 1.14 | 0.676 | 0.0703 | 1.37 |
| AGAACGAGGGCAATGAGTTGATCGCACGGGTGGC | 0.0662 | 0.0988 | -0.712 | -0.452 | -0.58 | 1.33 | 1.16 | 0.618 | -0.283 | 0.0795 | 2.79 | 2.63 | 0.67 | 0.015 | -0.315 | 1.75 | 5.1 | 0.134 | -0.671 | 2 |
| GCTTACGGGTCAAAGGTTATAGCATGAATAGAAT | 7.45 | 5.9 | 0.64 | 6.1 | 0.563 | 6.96 | 11.1 | 9.42 | 9.01 | 9.91 | 4.91 | 5.87 | 1.16 | 0.991 | 2.12 | 6.26 | 0.29 | 8.55 | 0.989 | 4.79 |
| CAAACTAGTTCACAGAGGTCAAAGTCCGTGCGTA | 5.85 | 6.23 | 7.12 | 5.68 | 2.36 | 5.3 | 3.87 | 5.02 | 2.33 | 4.18 | 2.43 | 3.25 | 0.945 | 0.72 | 4.3 | 7.16 | 14.3 | 7.22 | 2.73 | 4.46 |
| CTACCAAGGCGAACAAGGTCGTTGATTACTATTC | 0.285 | 0.164 | 0.0479 | 0.521 | -0.798 | 0.658 | 0.0767 | 0.292 | -0.118 | -0.247 | 0.161 | -0.119 | -0.0454 | 0.0113 | 0.33 | 1.25 | 0.453 | 1.16 | 0.111 | 0.395 |
| GGAACAAGGGCAAAGTTGATAGCATCTGTCGACG | 0.623 | 0.618 | -0.274 | 0.612 | -0.0187 | 3.56 | 5.8 | 6.3 | 5.66 | 6.8 | 2.8 | 3.73 | 0.621 | -0.078 | 0.637 | 0.784 | 0.0632 | 0.948 | 0.248 | 2.42 |
| CAAACTAGGCCAAGAGGTCAAAGTCCGCTTCCCG | 5.17 | 5.51 | 4.77 | 4.72 | 1.13 | 5.68 | 6.86 | 6.66 | 5.68 | 6.63 | 6.71 | 6.57 | 1.38 | 0.62 | 2.87 | 5.62 | 1.75 | 6.34 | 1.51 | 4.2 |
| AGTCAAAGTTCATCGAGGTAACGTAAGATATGCT | 6.65 | 6 | 4.5 | 3.72 | 1.07 | 5.27 | 6.71 | 6.39 | 3.74 | 5.59 | 0.275 | 3.44 | 1.15 | 1.15 | 2.53 | 5.38 | 9.82 | 3.97 | 0.864 | 5.07 |
| ATCGAAAGGTCTAGGTGAGTATAGAGAAAGGGAA | 0.504 | 0.836 | 0.254 | 0.163 | 0.443 | 0.539 | 0.509 | 0.366 | 0.34 | 0.331 | 0.689 | 1.37 | 0.807 | 0.731 | 0.408 | 0.216 | 0.272 | 0.406 | 0.837 | 1.71 |
| GGAACGAGGGCATTCGAGCTGATAGCATGGCGAT | 0.586 | 0.0957 | -0.939 | -0.339 | -0.953 | 1.17 | 0.733 | 0.363 | -0.239 | -0.177 | 2.71 | 1.64 | -0.32 | -0.167 | -0.0868 | 0.26 | -0.341 | -0.000407 | -0.846 | 1.45 |
